# Screening data deposited in PubChem BioAssay by National Center for Advancing Translational Sciences (NCATS).
# TrxR1 substrate: qHTS Assay for Substrates of Mammalian Selenoprotein Thioredoxin Reductase 1 (TrxR1): qHTS; Thioredoxin reductase 1, cytoplasmic (Rattus norvegicus), O89049; purified TrxR1 substrate turnover, NADPH consumption readout; Potency, µM (series often up to 114 µM), without a hit: at the highest dose activity change, negative = substrate turnover; 390,000 compounds, 0.01% hits; AID 588456, 2011; further: potency means the concentration at half of the fitted maximal effect; on the % scale 0 is the no-effect control and ±100 the full control effect; nearly all actives have a fitted effect of over 50% in size
#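 Rat TrxR1, dispensed at 90 nM, was prereduced with 400 uM NADPH (final) for 5 min at ~22 deg C, then incubated with compound 15 min before 400 uM selenite. A first-read NADPH fluorescence drop versus no-compound background flagged substrates.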
# TrxR1 inh: qHTS Assay for Inhibitors of Mammalian Selenoprotein Thioredoxin Reductase 1 (TrxR1): qHTS; 390,000 compounds, 1% hits; Potency, µM (series often up to 114 µM), for the others: at the top dose activity change, negative = inhibition, actives largely listed as inhibitors; recombinant rTrxR1, NADPH fluorescence consumption, selenite substrate; further: potency means the concentration at half of the fitted maximal effect; on the % scale 0 is the no-effect control and ±100 the full control effect; nearly all actives have a fitted effect of over 65% in size
#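 Rat TrxR1 (90 nM in the dispensed reagent) was pre-reduced with 400 uM NADPH for 5 min at room temperature, then incubated with compound for 15 min. After 400 uM selenite was added, NADPH fluorescence (Ex 340/Em 450 nm) was followed for 8 min.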
# Pin1 inhibitor: qHTS Assay to Find Inhibitors of Pin1 | Pin1 FP peptide displacement, HiFluor488, 10 min | 390,000 compounds, 0.009% hits | Potency, µM (titrated, usually from 115 µM), for inactives: at the top dose activity, negative = inhibition, most hits filed as inhibitors; active means well fitted inhibition curve with a large enough effect in the polarisation, with a control signal flat, not every such curve was filed as active; inconclusive means small, poorly fitted or top-dose-only effect, or effect the other way, or a change in a side signal; inactive means no such curve, though single readings can be large or run the other way; the % refers to the polarisation; further: potency means the concentration at half of the fitted maximal effect; on the % scale 0 is the no-effect control and ±100 the full control effect
# Target sequence (Q13526 whole entry, looked up): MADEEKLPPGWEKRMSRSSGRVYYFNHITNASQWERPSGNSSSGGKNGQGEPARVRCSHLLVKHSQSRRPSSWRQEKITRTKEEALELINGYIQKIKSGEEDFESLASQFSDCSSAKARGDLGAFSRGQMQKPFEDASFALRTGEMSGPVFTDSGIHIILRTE
# N370S GC: qHTS Assay for Inhibitors and Activators of N370S glucocerebrosidase as a Potential Chaperone Treatment of Gaucher Disease; Lysosomal acid glucosylceramidase (Homo sapiens), P04062; N370S GC spleen homogenate, 4MU-glucoside fluorescence; Potency, µM (doses to about 59.4 µM), for the others: at the top dose activity change, negative = inhibition, hits mostly inhibitors; 330,000 compounds, 0.092% hits;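 further: potency means the concentration at half of the fitted maximal effect; 0% = full enzyme activity and -100% = no enzyme basal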
# AT treatment: qHTS Assay for Identifying a Potential Treatment of Ataxia-Telangiectasia. 320,000 compounds, 0.19% hits. Potency, µM (titrated, usually from 57.5 µM), for inactives: at the highest dose activation, hits mostly activators. F2112 A-T fibroblasts, KAP-1 phosphorylation AlphaLISA; neocarzinostatin DNA damage 30 min before lysis; further: potency means the concentration at half of the fitted maximal effect; % of control where 0% means no effect; nearly all actives have a fitted effect of over 45% in size
#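 hTERT-immortalized A-T patient fibroblasts (F2112), 500 cells/well in OPTI-MEM, 1% FBS, got compounds for 60 min, then NCS for 30 min at 37C. Lysates were then assayed for phospho-KAP-1 by AlphaLISA (anti-pKAP1 donor, anti-KAP1 acceptor beads), 6 hr at 25C.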
# Akt phos inh: HTS Assay for Inhibitors of Akt Phophorylation: Primary Screen. Neuro2A IGF-stimulated pAkt S473 HTRF, 20 min; hits give low values. activity change, % for hits at 50 µM. 360,000 compounds, 0.32% hits. AID 651550, 2012; in the data active means activity change below about -80%; inconclusive means mostly about -51% to -80%; further: on the % scale 0 is the no-effect control and ±100 the full control effect
#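 Neuro2A cells (4,500/well, DMEM with 0.5% FBS) were treated with compound at a single 50 µM final concentration, stimulated with 6 nM IGF for 20 min at 37 °C, and lysed. Phospho-Akt Ser473 was read by HTRF as 665/615 ratio ×10^4.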
# Starred values were filed as active, the others as inactive; i = inactive; ? = inconclusive; / = not tested or not shown; [ ] = another dose, or the depositor's remark. This is a sample that favours compounds with a hit; in the whole collection about 1.4% have one here. Unless noted, the call rests on the fitted dose curve; in most records, active means well fitted curve in the direction sought with a large enough effect; inconclusive means small, poorly fitted or top-dose-only effect, or another doubt; inactive means no such curve, though single readings can be large; an effect the other way counts as inactive or inconclusive.
SMILES,TrxR1 substrate,TrxR1 inh,Pin1 inhibitor,N370S GC,AT treatment,Akt phos inh
COc1ccc(S(=O)(=O)N(CCc2ccccc2)CC(=O)Nc2ccc(C)c(C)c2)cc1OC,-5.1%,14.6%,76.4%,/,/,/
COc1ccc(C)cc1Nc1n[n+](-c2ccccc2)c(-c2ccc(N(C)C)cc2)s1,-0.4%,8.91µM*,87.4%,-1.0%,5.7%,i
Cc1oc(-c2ccc(Cl)cc2)nc1CS(=O)CC(=O)NC1CCCCC1 (stereo not given),14.5%,25.1µM*,6.9%,0.8%,-7.0%,i
O=C(Nc1ccccc1Br)c1cnn2c1NC(=C1CC1)C=C2C(F)F,7.5%,13.8%,/,/,/,/
Oc1ccc(CNc2ccc(F)cc2F)c2cccnc12,/,/,4.5%,/,/,/
C(=C\c1ccco1)/C=N/n1cnnc1,-14.7%,22.4µM*,-4.8%,-4.9%,?,i
CCOc1ccc(/C=C/c2ccnc3ccccc23)cc1OCC,2.8%,6.9%,/,/,/,/
COc1ccc(OC)c(NC(=O)c2nc(S(=O)(=O)Cc3ccccc3F)ncc2Cl)c1,14.5%,?,/,/,/,/
Oc1ccc(/C=N/NC(=S)NCc2ccco2)cc1,-7.4%,-11.4%,-0.6%,-7.2%[12.8 µM],-1.8%,-115.7%*
COc1ccc(C2N(Cc3ccccc3)C(=O)c3ccccc3N2C)cc1COc1ccc(NC(C)=O)cc1 (stereo not given),/,/,24.4%,/,/,/
COc1cccc(-c2nnc(SCC(=O)NCc3ccc4c(c3)OCO4)n2Cc2ccco2)c1,10.1%[57.1 µM],?,6.5%,-0.8%,/,i
COc1cccc(Cn2cnc3c(cnn3C(C)(C)C)c2=O)c1,0.8%,18.1%,/,/,/,/
O=C(CSc1ccc(-c2ccco2)nn1)NCc1ccccc1,0.6%,?,-3.2%,-8.6%,0.6%,i
COc1ccc(OC)c(C2C(C(C)=O)=C(O)C(=O)N2CCN2CCOCC2)c1 (stereo not given),-0.8%,-26.9%,13.3%,-25.4%,-1.0%,i
Cc1ccc(C2(CCN)CCOC(C(C)C)C2)cc1 (stereo not given),-5.9%[57.1 µM],13.6%[57.1 µM],-0.4%,-10.2%,-1.3%,i
O=S(=O)(Nc1ccc(O)c(Sc2nc3ccccc3s2)c1)c1ccc(F)cc1,-3.3%,6.5%,-3.2%,?,2.4%,i
CC[C@]1(c2ccccc2)C(=O)N(C(=O)OC)N1C(=O)OC,2.8%,?,4.4%,-19.1%,9.5%,i
Fc1ccc(C(c2ccc(F)cc2)N2CCN(C/C=C/c3ccccc3)CC2)cc1,-7.0%[57.1 µM],-8.4%[57.1 µM],4.7%,-22.2%,39.8µM*,i
CC(=O)Nc1cc(OC(C)=O)c2nonc2c1OC(C)=O,?,130.7%[57.1 µM],?,-6.5%,25.1%,/
Cc1csc(NC(=O)/C=C/c2ccco2)n1,-13.0%,?,2.2%,-11.4%,0.1%,i
CCCc1cc(=O)oc2c(CN3CCN(C)CC3)c(O)c(Cl)cc12,i,39.8µM*,-4.8%,?,19.2%,i
O=C(CCl)Nc1cccc2ncccc12,-4.4%,50.1µM*,6.3%,0.0%,5.2%,i
CC(=O)Nc1ccc(NS(=O)(=O)c2c(Cl)cccc2Cl)cc1,3.2%,26.3%,-2.7%,-9.5%,39.8µM*,i
CC(C)Cc1nc(S(=O)(=O)c2ccc(Cl)cc2)c(N2CCOCC2)o1,2.0%,8.91µM*,?,-1.5%,-0.2%,i
O=C(CSc1ccc(-c2ccco2)nn1)NCc1ccc(Cl)cc1,1.4%,28.2µM*,-1.7%,11.5%,9.4%,i
CCN1N=C(c2ccccc2)Cn2c1nc1ccccc12,30.7%[57.1 µM],10.6%[57.1 µM],0.3%,-5.9%,/,-106.7%*
